Reference: PubChem BioAssay AID1963322 (National Center for Advancing Translational Sciences (NCATS), 2024)
Inconclusive results are not listed. A call without a number means that no potency is given here. Calls of active or inactive are those of the source. The call rests on the fitted dose curve.

What follows are compounds tested against cAMP-dependent protein kinase catalytic subunit alpha (Homo sapiens) (UniProt P17612) (assay: Protein Kinase A (PKA-HiBiT) SDR gain of signal screen). Conditions: PKA-HiBiT structural dynamics response (SDR), luminescence gain of signal; series mostly up to 32.9 µM.
Description: National Center for Advancing Translational Sciences (NCATS),
National Institute of Health (NIH), Maryland
Discovery and optimization of novel protein-binding ligands underlies many of the methods and applications of biology, drug discovery, clinical diagnostics, and environmental toxicology. Assays for detecting the interaction of, for example, a molecule with a macromolecular target also referred to here as the target of interest (TOI) is dependent on a compatible output technology. Depending on the nature and knowledge surrounding the TOI, whether a receptor, enzyme, regulatory subunit or scaffold, or a sequence-defined nucleic acid folded into a complex tertiary structure, assay strategies can vary widely.
Here we exploit ligand-biased changes in the structural dynamics of the target protein to control reporter alpha complementation allowing a non-competitive, non-functional, non-separation measure of ligand-target interaction.
Using a chemical library of >1,200 compounds enriched for scaffolds known to be associated with the inhibition of firefly luciferase (FLuc) activity (PubChem AIDs 2309) we first illustrate and compare the Structural Dynamics Response (SDR) assay vs. the standard functional FLuc enzyme assay (2). Secondly, we show the specificity and sensitivity of the SDR for the Abelson tyrosine kinase (ABL1) compared to the serine/threonine protein kinase A, using an enriched chemical library of 128 compounds selected, in part, for activity annotated with ABL1 kinase activity using the Pharos database (3).
(1) A. S. Dixon et al., NanoLuc Complementation Reporter Optimized for Accurate Measurement of Protein Interactions in Cells. ACS Chem Biol 11, 400-408 (2016).
Chemistry & Biology, 19, 1060 - 1072 (2012).
(3) K. J. Kelleher et al., Pharos 2023: an integrated resource for the understudied human proteome. Nucleic Acids Res 51, D1405-D1416 (2023).
PROTOCOL TABLE (as described by Inglese J, Shamu CE and Guy RK. 2007)
SEQUENCE No. (e.g., 1, 2, 3, etc.); […] (e.g., C. elegans, Compounds, Incubation, Read, etc.); VALUE and DESCRIPTION.
1. Reagent. Dispense 4 uL PKA-N-HiBiT enzyme per well at a final enzyme concentration of 10 nM in buffer into columns 2-48 of four replicate Greiner 1536-well white,solid bottom high base, medium plates per assay. Dispense respective buffer without enzyme at 4 uL/well in column 1 of assay plates using BioRaptr 2.
2. Compounds. Library compounds added at 23 nL/well by pin transfer. DMSO neutral control and H-89 positive control added at 25 nL/well, transfer by Mosquito dispenser.
3. Incubation. Incubate enzyme and compounds at room temperature for 30 min, protect from light.
4. Reagent. (SDR assay) Add 3 uL/well of Nano-Glo HiBiT reagent (Promega) to assay plates.
5. Incubation. (SDR assay) Incubate enzyme solution HiBiT reagent at room temperature for 10 min, protected from light.
6. Detector. (SDR assay) Luminescence measured using CCD-based camera (ViewLux) with settings as follows: Exposure, 1 sec; Gain, High; Speed, Slow; Binning, 2X.
In the case of `CCCCCCCCCCCCc1ccc(S(=O)(=O)Nc2nncs2)cc1`, the Potency is reported as “inactive”. In the case of `Cc1ccc(-n2nc(C(C)(C)C)cc2NC(=O)NCc2cc(F)ccc2Oc2ccc3c(cnn3CCO)c2)cc1`, the Potency is reported as “inactive”. With `C[C@@H](NC(=O)c1ncnc(N)c1Cl)c1ncc(C(=O)Nc2cc(C(F)(F)F)c(Cl)cn2)s1` the Potency was “inactive”. `Nc1nc(NCCNc2ncc(-n3ccnc3)c(-c3ccc(Cl)cc3Cl)n2)ccc1[N+](=O)[O-]` was tested, and the Potency was “inactive”. `CC(C)CCN1c2nc(Nc3cc(F)c(O)c(F)c3)ncc2N(C)C(=O)C1C` (stereo not given) was tested, and the Potency was “inactive”. In the case of `CN1CCN(c2ccc(Nc3ncc4cc(C#N)c(=O)n(C5CCCC5)c4n3)cc2)CC1`, the Potency is reported as “inactive”. In the case of `COc1cc2ncnc(Nc3ccc(F)c(Cl)c3)c2cc1OCCCN1CCOCC1`, the Potency is reported as “inactive”. `Cc1cc(Nc2ncc3c(n2)N(C)C(=O)N(c2cc(NC(=O)c4cccc(C(F)(F)F)c4)ccc2C)C3)n(C)n1` was tested, and the Potency was “inactive”. For `Nc1ncnc2c1c(-c1cnc3[nH]ccc3c1)nn2C1CCCC1`, the Potency was “inactive”. For `COc1cc2c(Oc3ccc4[nH]c(C)cc4c3F)ncnc2cc1OCCCN1CCCC1`, the Potency was “inactive”. For `NC(=O)c1cccc(-c2cc(Nc3ccc(OC(F)(F)F)cc3)ncn2)c1`, the Potency was “inactive”. With `FC(F)(F)c1ccc(/C=C/c2nc(COc3ccc(CCCCn4ccnn4)cc3)co2)cc1` the Potency was “inactive”. In the case of `O=C(NCCO)c1cccc(-c2cc(Nc3ccc(OC(F)(F)F)cc3)ncn2)c1`, the Potency is reported as “inactive”. With `CO[C@H]1/C=C/O[C@@]2(C)Oc3c(C)c(O)c4c(O)c(c(/C=N\N5CCN(C6CCCC6)CC5)c(O)c4c3C2=O)NC(=O)/C(C)=C\C=C\[C@H](C)[C@H](O)[C@@H](C)[C@@H](O)[C@@H](C)[C@H](OC(C)=O)[C@@H]1C` the Potency was “inactive”. `COc1cc(NC(=O)c2cccc(-n3cc(NC(=O)Nc4cccc(C)c4)cn3)c2)cc(OC)c1OC` was tested, and the Potency was “inactive”. With `COc1ccc(CNC(=O)Nc2ncc([N+](=O)[O-])s2)cc1` the Potency was “inactive”. With `COc1ccc(-n2c(SCC#N)nc3sc4c(c3c2=O)CCCC4)cc1` the Potency was “inactive”. With `Cc1[nH]nc2ncc(C(=O)N3CCC[C@H]3c3ccc(Cl)cc3)cc12` the Potency was 12.4 µM (active). With `Cc1nc2ccc(-n3ncc(C(=O)c4cc5ccccc5[nH]4)c3N)cc2[nH]1` the Potency was “inactive”. In the case of `CN(c1ncccc1CNc1nc(Nc2ccc3c(c2)CC(=O)N3)ncc1C(F)(F)F)S(C)(=O)=O`, the Potency is reported as 4.41 µM (active). With `O=c1cc(N2CCOCC2)nc2c3ccccc3ccn12` the Potency was “inactive”. In the case of `Cc1cn(-c2cccc(NC(=O)c3ccc(C)c(Nc4nccc(-c5cccnc5)n4)c3)c2)cn1`, the Potency is reported as “inactive”. With `CCOc1ccn(-c2ccc(F)cc2)c(=O)c1C(=O)Nc1ccc(Oc2ccnc(N)c2Cl)c(F)c1` the Potency was 0.813 µM (active). `N#Cc1ccc2ncnc(NCCc3ccccc3)c2c1` was tested, and the Potency was “inactive”. `COc1cc(N2CCC(N3CCN(C)CC3)CC2)ccc1Nc1ncc(Cl)c(Nc2ccccc2P(C)(C)=O)n1` was tested, and the Potency was 5.55 µM (active). `Cc1ccccc1-n1c([C@H](C)Nc2nc(N)nc3nc[nH]c23)nc2cccc(C)c2c1=O` was tested, and the Potency was “inactive”. `Cc1cc(C)c(/C=C2\C(=O)Nc3ccccc32)[nH]1` was tested, and the Potency was “inactive”. With `O=C(NOCC(O)CO)c1cc(Br)c(F)c(F)c1Nc1ccc(I)cc1F` (stereo not given) the Potency was “inactive”. In the case of `COc1cc(N2CCOCC2)ccc1Nc1ncc(Cl)c(Nc2ccccc2NS(C)(=O)=O)n1`, the Potency is reported as 1.34 µM (active). `COc1cc(N2CCN(C)CC2)ccc1Nc1nc(N)c(C(=O)c2c(Cl)cccc2Cl)s1` was tested, and the Potency was “inactive”. For `NC1CCC(Nc2nc(Nc3ccc(C(=O)N4CCCCC4)cc3)c3ncn(-c4cccc(F)c4)c3n2)CC1` (stereo not given), the Potency was 11.5 µM (active). `C=CC(=O)N1CCC[C@@H](n2nc(-c3cccc(C(=O)Nc4ccc(C(C)C)c(C)c4)c3)c3c(N)ncnc32)C1` was tested, and the Potency was “inactive”. In the case of `O=S(=O)(/N=C/c1c(O)ccc2ccccc12)c1cccs1`, the Potency is reported as “inactive”. For `Cc1cc(NC(=O)c2ccc(C)c(Nc3nccc(-c4cccnc4)n3)c2)cc(-n2cnc(C)c2)c1`, the Potency was “inactive”. `CCn1nc(C2CCN(C(=O)CCO)CC2)nc1-c1cnc(N)c(-c2nnc(C(C)(C)C)o2)n1` was tested, and the Potency was “inactive”. In the case of `Cc1cn(-c2cc(F)cc(NC(=O)c3ccc(C)c(Nc4nccc(-c5cccnc5)n4)c3)c2)cn1`, the Potency is reported as “inactive”. `COc1cc2c(N3CCN(C(=O)Nc4ccc(OC(C)C)cc4)CC3)ncnc2cc1OCCCN1CCCCC1` was tested, and the Potency was “inactive”. With `Cc1cc(Nc2cc(N3CCN(C)CC3)nc(Sc3ccc(NC(=O)C4CC4)cc3)n2)n[nH]1` the Potency was “inactive”. For `CC(C)(NS(=O)(=O)c1ccc2c(Cl)cnc(N=C(N)N)c2c1)C(=O)O`, the Potency was “inactive”. `COc1cc(N2CCC(O)CC2)ccc1Nc1nc(Nc2ccccc2S(=O)(=O)C(C)C)c2[nH]cnc2n1` was tested, and the Potency was “inactive”.
